# Most compounds without a hit are left out; they make up all but 11% or so of the library.
# PNC assembly inh = inhibitors of perinucleolar compartment assembly | PC3M PTB-GFP, PNC prevalence imaging, 16 h; stronger effect = lower value | activity change (PNC), negative = inhibition, % at 10 µM | actives 3.1% (n = 140,000);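 active = readout at or below -70, meaning at least 70% loss of cells showing the perinucleolar compartment, a nuclear body marking cancer cells; inconclusive = readout between -30 and a set limit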;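 note: plate controls were DMSO wells for no effect and camptothecin positive control wells for full effect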
#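 Read-out is percentage of cells bearing a perinucleolar compartment, from automated 20x imaging of fixed, Hoechst-stained PC3M PTB-GFP cells. Cells were seeded 4 h, then exposed 16 h to compound (23 nl of library stock) in duplicate plates.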
# HPGD block = blocks human HPGD enzyme activity; P15428; purified HPGD, NADH fluorescence kinetic, PGE2 substrate; Potency, µM, inactives show at the highest dose activity change, negative = inhibition, hits mostly inhibitors; actives 4.3% (n = 150,000); note: potency is the fitted concentration of half-maximal effect
#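 NADH formation kinetics: reaction with 30 uM PGE2 and 1 mM NAD+ (final), 20 nM enzyme, Tris-HCl pH 8 with Tween 20, after 15 min compound preincubation at room temperature. Fluorescence change, last versus first of five reads.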
# ALDH1A1 inh = ALDH1A1 (human) enzyme inhibition | AID 1030 | Potency, µM (highest dose often 75.3 µM), for inactives: top-dose activity, negative = inhibition, usual class: inhibitors | actives 7.3% (n = 220,000) | Purified ALDH1A1, NADH fluorescence, propionaldehyde substrate;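 note: potency is the fitted concentration of half-maximal effect; plate controls were no enzyme wells and a reference inhibitor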
# Target sequence (P00352 whole entry, looked up): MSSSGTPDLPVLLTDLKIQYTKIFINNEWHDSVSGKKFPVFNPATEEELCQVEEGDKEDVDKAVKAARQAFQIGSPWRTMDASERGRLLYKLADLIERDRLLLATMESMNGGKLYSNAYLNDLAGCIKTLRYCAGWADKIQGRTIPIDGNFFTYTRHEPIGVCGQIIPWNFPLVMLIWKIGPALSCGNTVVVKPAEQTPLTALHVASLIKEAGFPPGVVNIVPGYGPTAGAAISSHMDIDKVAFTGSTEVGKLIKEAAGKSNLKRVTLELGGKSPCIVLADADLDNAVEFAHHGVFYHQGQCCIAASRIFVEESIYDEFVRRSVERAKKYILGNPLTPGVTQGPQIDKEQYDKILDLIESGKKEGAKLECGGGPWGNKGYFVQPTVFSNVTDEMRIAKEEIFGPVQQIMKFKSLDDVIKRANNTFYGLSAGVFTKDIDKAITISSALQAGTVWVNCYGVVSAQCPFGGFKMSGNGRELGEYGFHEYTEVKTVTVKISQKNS
# Numbers without * were called inactive; ? = inconclusive; nt = not tested or not shown; [ ] = another dose, or the depositor's remark. Unless noted, calls come from the whole dose curve; as a rule, active = well fitted inhibition curve with a large enough effect (not every such curve was filed as active); inconclusive = small, poorly fitted or top-dose-only effect, or another doubt; inactive = no such curve, though single readings can be large or run the other way. Unless noted, % is set by controls: 0 for no effect and ±100 for the full control effect.
SMILES,PNC assembly inh,HPGD block,ALDH1A1 inh
C/C(CCN1CCCCc2nc(C)c(C)cc21)=N\O[C@@H](C)c1cc(-c2c(C)cc(C)cc2C)no1,nt,nt,2.4%[13.5 µM]
Cc1ccc(S(=O)(=O)CNC(=S)c2ccc3ccccc3c2)cc1,66.8,-12.9%,?
CN(CC(=O)Nc1cc([N+](=O)[O-])ccc1Cl)Cc1ccc(Br)cc1,?,-10.7%,10µM*
Oc1c(N=NC(=S)Nc2ccccc2F)c2ccccc2n1Cc1ccccc1,nt,nt,20µM*
O=C1C(CCC(O)c2ccc(F)cc2)C(c2ccc(O)cc2)N1c1ccc(F)cc1 (stereo not drawn),nt,-18.2%,11.3%
COc1ccc2c(=O)c(Oc3ccc(C(=O)O)cc3)c(C(F)(F)F)oc2c1,nt,nt,20.9%
O=S(=O)(c1ccc(F)cc1)N1CCN(Cc2ccccn2)CC1,nt,nt,3.4%
NC(=O)COC(=O)CSc1ccc2ccccc2c1,nt,nt,0.3%
Cc1onc(-c2ccccc2)c1C(=O)N1CCC(C)CC1,-16.2,-9.6%,2.3%
O=C(/C=C/c1c(Cl)nc2ccccn12)N1CCN(c2ccccc2F)CC1,nt,nt,3.1%
O=C(c1cc2ccccc2c(=O)o1)N1CCc2ccccc2C1,?,25.1µM*,1.9%
COc1ccc2nc(-c3cccc(N)c3)[nH]c2c1,-19.3,?,-7.1%
COc1cc(/C=C/C(=O)O)cc(S(=O)(=O)N2CCc3ccccc3C2)c1OC,nt,nt,-5.8%
Cc1nn(Cc2ccccc2)c(C)c1NC(=O)CCCn1nc([N+](=O)[O-])cc1C,nt,nt,-0.5%
Cc1cccc(C)c1NC(=O)C1(N(Cc2ccco2)C(=O)CC2NC(=O)NC2=O)CCCC1 (stereo not drawn),?,-4.3%,10.3%
COc1ccc(N2CCN(C(=O)c3ccc(C(C)(C)C)cc3)CC2)cc1,?,-20.5%,8.91µM*
Clc1ccc2c(c1)N(CCCN1CCCC13CCCCC3)c1ccccc1S2,nt,-6.5%,5.5%[13.5 µM]
CCC1=Nc2cc(C(=O)NCc3ccco3)ccc2Sc2ccc(Cl)cc21,-100.0*,-27.3%,?
Cn1ccnc1SCC(=O)Nc1ccc2nc(SCC(=O)NC3CC3)sc2c1,?,14.1µM*,3.55µM*
COc1c(OC(C)=O)ccc(/C=N\NC(=O)c2ccc(Br)cc2)c1[N+](=O)[O-],nt,nt,-7.9%
O=C(OCc1nnc(-c2ccc(Cl)cc2)o1)c1ccncc1,27.8,-28.6%,-34.7%
O=C(/C(=C/O)N=Nc1ccccc1)c1ccncc1,3.8,-22.9%,1.26µM*
O=C(c1cc(-c2ccccc2)on1)N1CCCC1,32.1,?,-1.0%
CC1CN(C2CCN(C(=O)COc3ccc(Cl)cc3)CC2)CC(C)O1 (stereo not drawn),21.8,-2.5%,12.6µM*
CS(=O)(=O)N1CCN(c2ccc(NC(=O)CSc3ccc(Cl)cc3)cc2)CC1,12.0,-9.8%,-0.1%
SMILES,PNC assembly inh,HPGD block,ALDH1A1 inh
Cc1ccc(S(=O)(=O)c2nc(S(C)(=O)=O)sc2N(C)C)cc1,?,-1.4%,-13.5%
CN(Cc1ccco1)c1ncnc2ccc(-c3cccc(NS(C)(=O)=O)c3)cc12,nt,nt,9.3%
C=CCOC(=O)C(C(C)=O)C(NC(=O)OC)c1ccc(Cl)cc1 (stereo not drawn),nt,nt,11.2%[13.5 µM]
NCC(=O)N[C@H](CO)C(=O)O,nt,-11.9%,-3.4%[13.5 µM]
CC(=O)NCCc1ccc(O)c(O)c1,nt,?,28.2µM*
CSc1nc(S(=O)(=O)c2ccc(C)cc2)c(Cl)s1,nt,nt,-6.8%
O=C(CN(C1CC1)S(=O)(=O)c1ccc(S(=O)(=O)N2CCCCCC2)cc1)Nc1ccccc1,?,-0.1%,4.7%
Oc1ccc(Cn2ccnc2)c2cccnc12,nt,nt,5.5%
CSc1ccc(S(=O)(=O)NCCOc2ccccc2C)cc1,23.0,-19.8%,12.6µM*
O=c1oc(-c2ccc(F)cc2)nc2ccsc12,-111.4*,-7.6%,0.1%
Cc1ccc(S(=O)(=O)Nc2cccc(NC(=O)CN3CCCCC3)c2)cc1,35.2,-16.7%,?
CCOC(=O)C1CCCN(S(=O)(=O)c2ccccc2)C1 (stereo not drawn),17.5,0.1%,-6.8%
COc1ccc(Cl)cc1NC(=O)CN1CCCC1,nt,nt,10µM*
O=c1c2c(n3cnnc3n1-c1ccccc1)-c1ccccc1CC21CCCCC1,-12.7,-16.7%,20µM*
Nc1nc(Cl)nc2c1ncn2[C@@H]1O[C@H](COP(=O)(O)OP(=O)(O)OP(=O)(O)O)[C@H](O)[C@H]1O,nt,-5.5%,-5.2%
Cc1ccc(C(=O)NCC(=O)N/N=C/c2cccs2)cc1[N+](=O)[O-],nt,nt,11.6%
Nc1nc2c(ncn2C2OC(CO)CC2O)c(=O)[nH]1 (stereo not drawn),nt,-11.5%,2.4%
CN(C)S(=O)(=O)c1cc(NC(=O)CN2CCN(c3ccccc3)CC2)ccc1Cl,-25.1,3.1%,-3.3%
COC(=O)NC(c1cccc(F)c1)[C@@]1(C(=O)OC)CCCC1=O (stereo partly drawn),nt,nt,2.5%[13.5 µM]
O=C(COc1cccnc1[N+](=O)[O-])NCCc1ccc(F)cc1,nt,nt,-8.3%
CCn1c(SCC(=O)C(C)(C)C)nnc1-c1ccccn1,-29.9,-14.9%,7.08µM*
COc1ccccc1NCC(=O)NNCC(=O)Nc1ccc(F)c(Cl)c1,nt,nt,-4.7%
CN1CCc2nc(NC(=O)COc3ccc(C#N)cc3)sc2C1,nt,nt,7.8%
CCOc1ccc(C(=S)N2CCOCC2)cc1,16.8,-12.5%,-2.0%
Cc1ccc(-n2c(SCC(=O)Nc3cc(S(=O)(=O)N4CCOCC4)ccc3Cl)nc3ccccc3c2=O)cc1,10.7,-4.6%,5.1%
SMILES,PNC assembly inh,HPGD block,ALDH1A1 inh
CN(C(=O)c1ccc2c(c1)OCO2)C1(C(=O)NC2CCCC2)CCCCC1,-19.4,-2.7%,2.9%
COc1ccc2cc(CN(CC3COCCO3)S(=O)(=O)c3ccccc3)c(=O)[nH]c2c1 (stereo not drawn),24.1,39.9%,?
O=S(=O)(NC1CCCC1)c1ccc(S(=O)(=O)N2CCc3ccccc32)cc1,3.1,-1.3%,31.6µM*
COC(=O)c1sc(S(=O)(=O)Nc2ccc(C)c(C)c2)c(C(=O)OC)c1C,?,-12.0%,?
O=C(COC(=O)c1c[nH]c(=O)[nH]c1=O)Nc1ccccc1Br,nt,nt,2.2%
COc1ncc2nc(-c3cc(F)cc(F)c3)c(=O)n(Cc3cccs3)c2n1,nt,-24.1%,?
CNC(CC(=O)c1ccc([N+](=O)[O-])cc1)C(Cl)(Cl)Cl (stereo not drawn),19.7,10µM*,0.562µM*
O=C1CN(CC(=O)Nc2cccc(Cl)c2Cl)c2ccccc2N1,nt,nt,3.98µM*
O=C(O)c1cccc(NC(=S)N/N=C/c2cccnc2)c1,nt,nt,25.1µM*
COC(=O)c1cc(C)sc1NC(=S)N1CCN(CCc2ccccc2)CC1,nt,nt,14.1µM*
Cc1ccc(N/C=C/C(=O)c2sc(-c3ccccc3)nc2C)cc1,8.6,-1.7%,11.2µM*
O=C(Oc1nsnc1N1CCOCC1)c1ccccc1,?,-26.7%,28.2µM*
FC(F)(F)c1cnc(-c2cnc(-c3cccnc3)nc2)c(Cl)c1,nt,nt,5.4%
Cn1c(=O)c(-c2ccccc2)nc2cnc(Oc3ccccc3)nc21,nt,-17.6%,?
CC(C)N(CCc1ccncc1)C(=S)Nc1ccc(F)c(Cl)c1,nt,nt,1.4%
O=C1CCCC2=C1C(c1ccc(Cl)cc1)N1C(=O)CCSC1=N2 (stereo not drawn),-100.0*,?,4.5%
c1ccc(CSc2nnnn2-c2cccc3ccccc23)nc1,?,-3.8%,20µM*
COc1ccc(OC)c(NC(=S)N2CCC(C(O)(c3ccccc3)c3ccccc3)CC2)c1,-17.7,-4.2%,0.4%
C=CCNC(=S)Nc1ccc(Br)cc1F,-87.8*,-6.1%,2.1%
O=C(O)C1(O)C[C@H](O)C(O)[C@@H](O)C1 (stereo partly drawn),nt,0.0%,-2.8%
